Test results: PubChem BioAssay (EPA / NIEHS)
Activity calls are given as the source filed them. Rule for the calls: active = hit-call score of the fitted dose curve at least 0.9, where 1 is the maximum; inactive = score below 0.9.

What was measured:
[1] = read-out: Monokine induced gamma interferon (MIG), CXCL9 (gene 4283); assay: BSK_hDFCGF_MIG: BioMAP Diversity Plus: hDFCGF Assay for Monokine induced gamma interferon (MIG) Biomarker Activity (AID 2283063); details: primary human foreskin fibroblasts; actives raise or lower the signal
Outline: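 Endpoint derived by bidirectional fitting relative to DMSO; MIG quantified via ELISA in primary human foreskin fibroblasts harvested 24 h after dosing.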

[2] = read-out: Matrix Metallopeptidase 1 (MMP1), MMP1 (gene 4312); assay: BSK_hDFCGF_MMP1: BioMAP Diversity Plus: hDFCGF Assay for Matrix Metallopeptidase 1 (MMP1) Biomarker Activity (AID 2283064); details: primary human foreskin fibroblasts; actives raise or lower the signal
Outline: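 MMP1 levels quantified by ELISA 24 h after dosing human dermal fibroblast cultures, with parallel SRB total-protein staining for overt cytotoxicity. Data fitted in both directions against DMSO baseline.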

[3] = read-out: Vascular cell adhesion molecule 1 (VCAM1), VCAM1 (gene 7412); assay: BSK_hDFCGF_VCAM1: BioMAP Diversity Plus: hDFCGF Assay for Vascular cell adhesion molecule 1 (VCAM1) Biomarker Activity (AID 2283065); details: primary human foreskin fibroblasts; actives raise or lower the signal
Outline: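 Measured after 24 h chemical treatment of primary human skin fibroblasts, VCAM-1 was detected by ELISA and concentration-response analysed in both directions versus DMSO vehicle.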

[4] = read-out: Plasminogen activator inhibitor-1 (PAI1), SERPINE1 (gene 5054); assay: BSK_hDFCGF_PAI1: BioMAP Diversity Plus: hDFCGF Assay for Plasminogen activator inhibitor-1 (PAI1) Biomarker Activity (AID 2283066); details: primary human foreskin fibroblasts; actives raise or lower the signal
Outline: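 PAI-1 levels in human dermal foreskin fibroblasts were quantified by ELISA 24 h after dosing, with gain or loss analysed against DMSO. Overt cytotoxicity was checked by sulforhodamine B total-protein staining in parallel cultures.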

[5] = read-out: Interferon-gamma inducible Protein 10 (IP10), CXCL10 (gene 3627); assay: BSK_KF3CT_IP10: BioMAP Diversity Plus: KF3CT Assay for Interferon-gamma inducible Protein 10 (IP10) Biomarker Activity (AID 2283068); details: primary human keratinocytes with fibroblasts; actives raise or lower the signal
Outline: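 Signal is secreted/surface IP-10 by ELISA in a human primary skin co-culture of keratinocytes and foreskin fibroblasts, taken 24 h post-dosing; DMSO served as negative control.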

[6] = BSK_KF3CT_SRB: Viability Assessment in the BioMAP Diversity Plus: KF3CT Assay (AID 2283069); details: primary human keratinocytes with fibroblasts;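 note: read 24 h after compound addition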
Outline: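 Cytotoxicity was gauged by SRB staining (0.1% SRB, 10% TCA fixation, 560 nm) of parallel cultures at 24 h. The cells were primary human skin keratinocytes co-cultured with fibroblasts, and activity was fitted in both directions against DMSO.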

[7] = read-out: TIMP metallopeptidase inhibitor 2 (TIMP2), TIMP2 (gene 7077); assay: BSK_KF3CT_TIMP2: BioMAP Diversity Plus: KF3CT Assay for TIMP metallopeptidase inhibitor 2 (TIMP2) Biomarker Activity (AID 2283071); details: primary human keratinocytes with fibroblasts; actives raise or lower the signal
Outline: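 TIMP-2 measured by ELISA at 24 h in human keratinocyte/fibroblast primary co-cultures exposed to chemicals. Both increases and decreases were fitted against DMSO. Parallel cultures were stained with SRB for total protein as an overt-cytotoxicity check.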

[8] = read-out: Transforming growth factor beta 1 (TGFb1), TGFB1 (gene 7040); assay: BSK_KF3CT_TGFb1: BioMAP Diversity Plus: KF3CT Assay for Transforming growth factor beta 1 (TGFb1) Biomarker Activity (AID 2283072); details: primary human keratinocytes with fibroblasts; actives raise or lower the signal
Outline: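 ELISA quantifies TGF-b1 at 24 h post-dose in a primary human skin co-culture of keratinocytes and fibroblasts, with gain or loss judged against DMSO. Parallel SRB total-protein staining flags overt cytotoxicity.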

[9] = read-out: C-C motif chemokine 2 (Homo sapiens) (UniProt P13500); assay: BSK_KF3CT_MCP1: BioMAP Diversity Plus: KF3CT Assay for Monocyte Chemoattractant Protein 1 (MCP1/CCL2) Biomarker Activity (AID 2283073); details: primary human keratinocytes with fibroblasts; actives raise or lower the signal
Outline: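 Biomarker MCP-1 is measured by ELISA in primary human keratinocytes co-cultured with foreskin fibroblasts, 24 h after chemical treatment; DMSO serves as the negative control and activity baseline.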

[10] = read-out: Matrix Metallopeptidase 9 (MMP9), MMP9 (gene 4318); assay: BSK_KF3CT_MMP9: BioMAP Diversity Plus: KF3CT Assay for Matrix Metallopeptidase 9 (MMP9) Biomarker Activity (AID 2283074); details: primary human keratinocytes with fibroblasts; actives raise or lower the signal
Outline: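 MMP-9 quantified by ELISA after 24 h chemical treatment of primary human skin keratinocyte/fibroblast co-cultures; gain or loss fitted against DMSO, with parallel SRB staining (0.1% SRB, 560 nm) for overt cytotoxicity.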

[11] = read-out: urokinase plasminogen activator (uPA), PLAU (gene 5328); assay: BSK_KF3CT_uPA: BioMAP Diversity Plus: KF3CT Assay for urokinase plasminogen activator (uPA) Biomarker Activity (AID 2283075); details: primary human keratinocytes with fibroblasts; actives raise or lower the signal
Outline: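 ELISA read-out of uPA 24 h after dosing human skin keratinocytes co-cultured with foreskin fibroblasts. Signal change fitted both ways relative to DMSO; sulforhodamine B on parallel cultures marks overt cytotoxicity.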

CD40, CD40 (gene 958) = assay: BSK_LPS_CD40: BioMAP Diversity Plus: LPS Assay for CD40 Biomarker Activity (AID 2283076); details: primary human HUVEC with PBMC; actives raise or lower the signal
Outline: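 Using a multiplexed primary human co-culture (umbilical vein endothelium plus PBMC), CD40 was read by ELISA 24 h after dosing, with cytotoxicity tracked by sulforhodamine B staining of parallel cultures and activity fitted bidirectionally versus DMSO.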

[12] = read-out: E-selectin (Homo sapiens) (UniProt P16581); assay: BSK_LPS_Eselectin: BioMAP Diversity Plus: LPS Assay for Eselectin Biomarker Activity (AID 2283077); details: primary human HUVEC with PBMC; actives raise or lower the signal
Outline: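 Dose chemical onto LPS-driven HUVEC/PBMC co-culture; after 24 h, run ELISA for E-selectin; fit up- and down-going responses relative to DMSO control.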

[13] = read-out: Interleukin-8 (IL8), CXCL8 (gene 3576); assay: BSK_LPS_IL8: BioMAP Diversity Plus: LPS Assay for Interleukin-8 (IL8) Biomarker Activity (AID 2283078); details: primary human HUVEC with PBMC; actives raise or lower the signal
Outline: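 In this LPS system, chemical-treated human umbilical vein endothelium/PBMC co-cultures were harvested at 24 h for IL-8 ELISA.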

[14] = BSK_LPS_SRB: Viability Assessment in the BioMAP Diversity Plus: LPS Assay (AID 2283079); details: primary human HUVEC with PBMC;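 note: total protein by sulforhodamine B absorbance as a cytotoxicity measure; measured one day after compound addition; fitted in both directions against DMSO so loss or gain of signal counts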
Outline: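 Cytotoxicity endpoint in human endothelial–PBMC co-culture: 24 h exposure, then SRB (0.1%) staining, 560 nm read.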

[15] = read-out: Interleukin-1 alpha (IL1a), IL1A (gene 3552); assay: BSK_LPS_IL1a: BioMAP Diversity Plus: LPS Assay for Interleukin-1 alpha (IL1a) Biomarker Activity (AID 2283080); details: primary human HUVEC with PBMC; actives raise or lower the signal
Outline: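 Primary human HUVEC and PBMC co-culture stimulated with LPS is dosed and harvested at 24 h. Both increases and decreases in ELISA-measured IL-1a are scored relative to DMSO.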

[16] = read-out: Monocyte Chemoattractant Protein-1 (MCP1), CCL2 (gene 6347); assay: BSK_LPS_MCP1: BioMAP Diversity Plus: LPS Assay for Monocyte Chemoattractant Protein-1 (MCP1) Biomarker Activity (AID 2283081); details: primary human HUVEC with PBMC; actives raise or lower the signal;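 for AC50: secreted MCP-1 protein quantified by ELISA in culture supernatant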
Outline: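 Values derive from bidirectional fitting against DMSO of ELISA-measured MCP-1 in a human primary endothelial and mononuclear cell co-culture, 24 h after chemical addition under LPS activation.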

[17] = BSK_LPS_PGE2: BioMAP Diversity Plus: LPS Assay for Prostaglandin E2 (PGE2) Biomarker Activity (AID 2283082); details: primary human HUVEC with PBMC; actives raise or lower the signal;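 for AC50: secreted prostaglandin E2 measured by ELISA in LPS-stimulated co-culture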
Outline: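 PGE2 release measured by ELISA in an LPS-activated co-culture of human umbilical vein endothelial cells and peripheral blood mononuclear cells, read at 24 h post-dosing. DMSO served as baseline for bidirectional curve fitting.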

[18] = read-out: Interleukin-1 alpha (IL1a), IL1A (gene 3552); assay: BSK_KF3CT_IL1a: BioMAP Diversity Plus: KF3CT Assay for Interleukin-1 alpha (IL1a) Biomarker Activity (AID 2283070); details: primary human keratinocytes with fibroblasts; actives raise or lower the signal
Outline: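 IL-1a was detected by ELISA 24 h after chemical treatment of a co-culture of human skin keratinocytes and foreskin fibroblasts. Gain or loss of signal was fitted against the DMSO baseline.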

Measured: AC50

E-selectin (Homo sapiens), sequence (P16581 whole entry, looked up): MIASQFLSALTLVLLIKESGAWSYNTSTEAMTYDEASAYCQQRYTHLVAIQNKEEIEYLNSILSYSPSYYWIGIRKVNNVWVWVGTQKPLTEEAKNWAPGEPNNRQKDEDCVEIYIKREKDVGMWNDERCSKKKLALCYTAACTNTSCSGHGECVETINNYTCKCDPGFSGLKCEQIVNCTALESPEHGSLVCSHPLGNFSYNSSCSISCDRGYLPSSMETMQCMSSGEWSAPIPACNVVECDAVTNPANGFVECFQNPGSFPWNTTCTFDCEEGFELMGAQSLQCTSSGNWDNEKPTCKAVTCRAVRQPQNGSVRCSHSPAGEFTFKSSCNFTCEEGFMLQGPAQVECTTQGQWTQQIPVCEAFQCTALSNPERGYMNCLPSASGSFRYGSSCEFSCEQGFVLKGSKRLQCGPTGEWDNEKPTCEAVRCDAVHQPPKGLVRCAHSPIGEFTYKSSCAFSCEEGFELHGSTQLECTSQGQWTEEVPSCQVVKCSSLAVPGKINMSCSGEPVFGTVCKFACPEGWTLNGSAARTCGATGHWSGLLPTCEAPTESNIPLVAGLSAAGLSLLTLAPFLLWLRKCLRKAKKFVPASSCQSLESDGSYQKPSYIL

Cc1ccc(N)cc1O
active: [17] 4.87 µM
inactive: [1] | [2] | [3] | [4] | [5] | [6] | [7] | [8] | [9] | [10] | [11] | CD40, CD40 (gene 958) | [12] | [13] | [14] | [15] | [16]

CCCN(C1CCN(C(=O)C2CCNCC2)CC1)[C@@H]1CCc2ccc(OC)cc2C1
inactive: [1] | [2] | [3] | [4] | [5] | [6] | [7] | [8] | [9] | [10] | [11] | CD40, CD40 (gene 958) | [12] | [13] | [14] | [15] | [16] | [17]

Fc1ccccc1[C@@H](F)COC1CCC(Nc2ncnc3[nH]ncc23)CC1 (some centres undefined)
inactive: [1] | [2] | [3] | [4] | [5] | [6] | [18] | [7] | [8] | [9] | [10] | [11] | [17]
active: CD40, CD40 (gene 958) 15.4 µM | [12] 29 µM | [13] 28.9 µM | [14] 29.2 µM | [16] 30.3 µM
